We go through 23 molecules from PubChem BioAssay (NCATS).

Molecules are shown by their SMILES. Records with an inconclusive call do not appear. Entries that show only a call come without a potency. A number with no mark means an inactive call. The source made the active and inactive calls. The call rests on the fitted dose curve; in most records, active means well fitted cell-killing curve with a large enough effect; inconclusive means small, poorly fitted or top-dose-only effect, or effect the other way; inactive means flat fitted curve, though single readings scatter. *1 amine or outer side, *2 acyl side, *3 side chain or, on linkers, in order; H or OH if unused. Where a SMILES comes first, the peptide text is derived from it. [ ]: non-standard residue; d: D form. X4 = CC(C)=CCc1cc(C(O)C(N[*:1])C(=O)[*:2])ccc1O

The first experiment concerns CAOV3. The experiment in a line: Primary qHTS to identify gynecologic anti-cancer compounds using libraries of approved drugs and bioactive compounds (AID 1345084). Further: nearly all actives have a fitted effect of over 55% in size. To be noted: Gynecologic cancer cell panel viability, ATPlite luminescence, 48 h; series mostly up to 57.5 µM. Put shortly:
(§1)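 Five-concentration response, 48 h; readout is ATP-driven luciferase luminescence.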
(In qHTS, concentration-response curves come from the screen itself.)
For `C=C(C(=O)O)C1CCC2(C)CCC(O)C(=C)C2C1` (stereo not drawn), the Potency entry is “inactive”.
As for `C=C(C)C1CCC2(C(=O)O[C@@H]3O[C@H](CO[C@@H]4O[C@H](CO)[C@@H](O)[C@H](O)[C@H]4O)[C@@H](O)[C@H](O[C@@H]4O[C@@H](C)[C@H](O)[C@@H](O)[C@H]4O)[C@H]3O)CCC3(C(=O)O)C(CCC4C5(C)CCC(O)C(C)(C)C5CCC43C)C12` (stereo partly drawn), the activity change, negative = cytotoxicity was -3.74% [at 11.6 µM].
For `CC(NC(=O)C(O)C(C)C)C(=O)NC1C(=O)N(C)CCc2ccccc21` (stereo not drawn), the Potency entry was “inactive”.
`CC(=O)O[C@@H]1[C@H](O)[C@@H](O[C@@H]2O[C@@H](C)[C@H](O[C@@H]3OC[C@@H](O)[C@H](O[C@@H]4OC[C@@H](O)[C@H](O)[C@H]4O)[C@H]3O)[C@@H](O[C@@H]3O[C@H](CO)[C@@H](O)[C@H](O)[C@H]3O)[C@H]2O)[C@H](OC(=O)[C@]23CCC(C)(C)C[C@H]2C2=CCC4[C@@]5(C)CC[C@H](O[C@@H]6O[C@H](C(=O)O)[C@@H](O)[C@H](O[C@@H]7OC[C@@H](O)[C@H](O)[C@H]7O)[C@H]6O[C@@H]6O[C@H](CO)[C@H](O)[C@H](O)[C@H]6O)[C@@](C)(C=O)C5CC[C@@]4(C)[C@]2(C)CC3)O[C@@H]1C` (stereo partly drawn): the activity change, negative = cytotoxicity is 19.4% [at 6.55 µM].
Regarding `CCN(Cc1cccnc1)C(=O)CN(c1ccc(OC)nc1)S(=O)(=O)c1ccccc1C`, the Potency entry is “inactive”.
Take `COc1ccc(CN2C(=O)C(=O)c3cc(S(=O)(=O)N4CCC[C@H]4COc4cccnc4)ccc32)cc1`: the Potency entry was “inactive”.
Consider `CC1=CC(=O)[C@]2(O[C@@H]3O[C@@H](C)[C@H](O)[C@@H](O)[C@H]3OC(=O)/C=C/c3ccccc3)C=CO[C@@H](O[C@@H]3O[C@H](CO)[C@@H](O)[C@H](O)[C@H]3O)[C@H]12`, for which the Potency entry was “inactive”.
For the molecule `O=C(O)c1ccccc1NC(=O)N1CCC(c2ccccc2C(F)(F)F)CC1`, the Potency result was “inactive”.
The same measure, in the same setting: with `Nc1nc2c(ncn2[C@@H]2O[C@H](CO)[C@@H](O)[C@H]2O)c(=O)[nH]1` the entry was “inactive”; with `C/C1=C\C[C@]2(C)C(=O)C(O)=C([C@H](C)CO)[C@H]2C/C=C(\C)[C@@H](O)CC/C(C)=C/CC1`, “inactive”.

For a further experiment, the system named is CASKI. The description is as above. The note with it: Gynecologic cancer cell panel viability, ATPlite luminescence, 48 h; series mostly up to 57.5 µM. Put shortly: as §1
On the technique in general: In ATP-based viability assays light output follows the ATP content of the culture.
In the case of `CN(C)CC1CCOC1(c1ccccc1)c1ccccc1` (stereo not drawn), the Potency result was “inactive”.
On the same count and under the same terms, under `O=C(OC1C=C(CO)C2C(OC3OC(CO)C(O)C(O)C3O)OC=CC12)c1ccc(O)cc1` (stereo not drawn) stands “inactive”.
Consider `CC1(C)CC[C@]2(C(=O)OC3OC(CO)C(O)C(O)C3O)CC[C@]3(C)C(=CCC4[C@@]5(C)CC[C@H](OC6OC(C(=O)O)C(O)C(OC7OC(CO)C(O)C(O)C7O)C6O)C(C)(C)C5CC[C@]43C)C2C1` (stereo partly drawn), for which the activity change, negative = cytotoxicity was 5.34% [at 11.6 µM].
`CC(C)=CCc1cc(C(O)C2NC(=O)CNC(=O)C(Cc3c[nH]c4ccccc34)NC(=O)C3CCCN3C(=O)CNC(=O)C(C(C)C)NC(=O)CNC2=O)ccc1O` (stereo not drawn) (cyclo(G[X4]GVGPW); configuration not given here): the activity change, negative = cytotoxicity was -0.505% [at 11.6 µM].
With `COc1ccc(CCO[C@@H]2CCCC[C@H]2N2CC[C@@H](O)C2)cc1OC`, the Potency entry is “inactive”.
`COC(=O)C1=CO[C@@H](O[C@@H]2O[C@H](CO)[C@@H](O)[C@H](O)[C@H]2O)[C@@H]2C(COC(C)=O)=C[C@H](O)[C@H]12`: the Potency entry was “inactive”.
Take `CC12CCC(OC3OC(CO)C(O)C(OC4OC(CO)C(O)C(O)C4O)C3O)CC1=CCC1C2CCC2(C)/C(=C3/COC(=O)C3)CCC12O` (stereo not drawn): the Potency result was “inactive”.
As for `C/C1=C\[C@H]2OC(=O)[C@@H](C)[C@@H]2CC/C(C(=O)O)=C/CC1`, the Potency entry is “inactive”.
`CC12CCC(OC3OC(CO)C(O)C(OC4OC(CO)C(O)C(O)C4O)C3O)CC1CCC1C2CCC2(C)/C(=C3/COC(=O)C3)CCC12O` (stereo not drawn): the Potency result was “inactive”.
As for `CC1(C)CCC[C@@]2(C)C1[C@H](OC(=O)/C=C/C=C/C(=O)O)C=C1COC(=O)[C@@]12O` (stereo partly drawn), the Potency entry was “inactive”.
The same measure, in the same setting: with `CO/N=C(/C(=O)N[C@@H]1C(=O)N2C(C(=O)O)=C(Cn3ccc(=N)n3CCO)CS[C@H]12)c1csc(N)n1` the entry was “inactive”.
For `CC(C)=CCC[C@](C)(O)[C@H]1CC[C@]2(C)[C@@H]1[C@H](O)CC1[C@@]3(C)CC[C@H](O)C(C)(C)[C@@H]3[C@@H](O[C@@H]3O[C@H](CO)[C@@H](O)[C@H](O)[C@H]3O[C@@H]3O[C@H](CO)[C@@H](O)[C@H](O)[C@H]3O)C[C@]12C` (stereo partly drawn), the Potency entry is “inactive”.
For the molecule `C[C@@H]1O[C@@H](O[C@H]2[C@H](OC(=O)[C@]34CCC(C)(C)C[C@H]3C3=CCC5[C@@]6(C)C[C@H](O)[C@H](O[C@@H]7O[C@H](CO)[C@@H](O)[C@H](O)[C@H]7O)[C@@](C)(CO)C6[C@H](O)C[C@@]5(C)[C@]3(C)CC4)OC[C@H](O)[C@@H]2O)[C@H](O)[C@H](O)[C@H]1O[C@@H]1OC[C@@H](O)[C@H](O[C@@H]2OC[C@](O)(CO)[C@H]2O)[C@H]1O` (stereo partly drawn), the activity change, negative = cytotoxicity was 15.5% [at 6.55 µM].
